From PubChem BioAssay (EPA / NIEHS)
Results filed as inconclusive are left out. The source made the active and inactive calls. The calls were made as follows: active = hit-call score of the fitted dose curve at least 0.9, where 1 is the maximum; inactive = score below 0.9.

read-out: Cytochrome P450 2C9 (Homo sapiens) (UniProt P11712); assay: CLD_CYP2C9_48hr: CellzDirect (CLD) Gene Expression Assay for xenobiotic metabolism (CYP2C9) at 48 hours (AID 2283701)
Protocol: CLD_48hr is a cell-based, multiplexed-readout assay that uses hepatocyte, a human liver primary cell, with measurements taken at 48 hours after chemical dosing in a 96-well plate.CLD_CYP2C9_48hr is one of 16 assay component(s) measured or calculated from the CLD_48hr assay. It is designed to make measurements of mRNA induction, a form of inducible reporter, as detected with chemiluminescence signals by Quantitative Nuclease Protection Assay (qNPA) technology.Data from the assay component CLD_CYP2C9_48hr was analyzed at the endpoint, CLD_CYP2C9_48hr, in the positive analysis fitting direction relative to DMSO as the negative control and baseline of activity. Using a type of inducible reporter, gain-of-signal activity can be used to understand changes in the reporter gene as they relate to the gene CYP2C9. Furthermore, this assay endpoint can be referred to as a primary readout. To generalize the intended target to other relatable targets, this assay endpoint is annotated to the cyp intended target family, where subfamily is xenobiotic metabolism.
Human hepatocyte cultures were treated daily for two consecutive days with fresh dosing solutions containing appropriate concentrations of the 320 ToxCast chemicals (chemical identities were blinded to CellzDirect and other ToxCast collaborators), vehicle control (0.2% DMSO), and positive control inducers as summarized in Table 1. Due to the large number of treatment groups and chemicals examined, the ToxCast chemicals were divided into two groups (spanning two independent cultures of hepatocytes from separate donor preparations (Hu778: ToxCast plates 1 and 2; Hu776: ToxCast plates 3 and 4). Each preparation of human hepatocyte cultures was treated with respective vehicle control, medium only control, set of six positive controls/reference chemicals for the five hepatic receptor pathways, and a subset of eight of the ToxCast chemicals (indoxacarb, pyrithiobac-sodium, norflurazon, cyhalofop-butyl, methomyl, thiram, acetochlor, and propiconazole). These replicate data, coupled with internal replicates designed within the blinded ToxCast chemical library, provided additional data to evaluate interindividual differences between hepatocyte preparations and their potential impact on chemical profiles.Cell morphology and integrity were evaluated using phase-contrast microscopy as an indicator of hepatocyte cell health (Tyson & Green, 1987). Cultures for each treatment group (i.e., media, vehicle [0.2% DMSO], positive control inducers [multiple concentrations], and the ToxCast chemicals [multiple concentrations]) were observed and cell morphology was assessed relative to vehicle control cultures at each harvest time point (0, 6, 24, or 48 h). […] Images were evaluated at the conclusion of the study to assess changes in cell integrity and account for the effects of chemical exposure on uncharacteristic changes in concentration-dependent gene expression profiles. The results from these determinations of apparent cytotoxicity were annotated (yes/no) alongside the corresponding qNPA data for reference.At the conclusion of each treatment period, hepatocyte cultures (96-well) were washed with 1 volume of HBSS, lysed by addition of 25 ul ArrayPlate lysis buffer (HTG, Tucson, AZ), and 70 ul/well of Denaturation Oil, denatured by incubation at 95C for 10 min, and frozen at approximately -70C until analysis by nuclease protection assay (qNPA) (Roberts et al., 2007). For qNPA analysis, cell lysates were thawed at 50C for approximately 30 min, qNPA probes were added, and samples were incubated at 95C for 10 min to begin the detection process by denaturing the target RNA, dissociating the duplexes and secondary structure hybridization. At the conclusion of the hybridization period, S1 nuclease reagent was added to each sample to digest all nonprotected nucleotides at 50C for 60-90 min. […]

Compound | outcome
O=C(O)COc1nc(Cl)c(Cl)cc1Cl | inactive
COP(=S)(OC)Oc1nc(Cl)c(Cl)cc1Cl | inactive
COc1nc(NC(C)C)nc(NC(C)C)n1 | inactive
CCOC(=O)C(Cl)Cc1cc(-n2nc(C)n(C(F)F)c2=O)c(F)cc1Cl (stereo not drawn) | inactive
CC(C)Oc1cc(-n2nc(C(C)(C)C)oc2=O)c(Cl)cc1Cl | inactive
CCNc1nc(Cl)nc(NC(C)C)n1 | inactive
COC(=O)c1ccccc1C(=O)OC | inactive
COP(N)(=O)SC (stereo not drawn) | inactive
COc1cnc(OC)n2nc(NS(=O)(=O)c3c(OCC(F)F)cccc3C(F)(F)F)nc12 | inactive
C#CCOS(=O)OC1CCCCC1Oc1ccc(C(C)(C)C)cc1 (stereo not drawn) | inactive
CCON=C(CC)C1=C(O)CC(c2c(C)cc(C)cc2C)CC1=O (stereo not drawn) | inactive
O=C(O)c1nc(Cl)ccc1Cl | inactive
Fc1ccc(Oc2ccnc3cc(Cl)cc(Cl)c23)cc1 | inactive
COc1ccc(C(c2ccc(OC)cc2)C(Cl)(Cl)Cl)cc1 | inactive
CCCCOC(=O)c1ccccc1C(=O)OCCCC | inactive
CC(C)(C)c1ccc(CSc2cnn(C(C)(C)C)c(=O)c2Cl)cc1 | inactive
CO/C=C(/C(=O)OC)c1ccccc1Oc1cc(Oc2ccccc2C#N)ncn1 | inactive
C=CCC1=C(C)[C@@H](OC(=O)[C@@H]2[C@@H](C=C(C)C)C2(C)C)CC1=O | inactive
COc1nc(C)nc(NC(=O)NS(=O)(=O)c2ccccc2CCC(F)(F)F)n1 | inactive
Cc1cc(Cl)ccc1OCC(=O)O | inactive
COC(=O)C(C)Oc1ccc(Oc2ccc(Cl)cc2Cl)cc1 (stereo not drawn) | inactive
COc1nc(C)nc(NC(=O)NS(=O)(=O)c2ccccc2Cl)n1 | inactive
CC(Oc1ccc(Cl)cc1Cl)C(=O)O (stereo not drawn) | inactive
